Screens deposited in PubChem by National Center for Advancing Translational Sciences (NCATS).
D1 ag = human D1 receptor agonism; P21728; HEK293 T-REx D1 cells, calcium flux, agonist mode; activation, % at 2 µM; hit rate 1% among 360,000; AID 504660; in the data active = activation above about 30%
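Agonism was scored from calcium flux recorded over 180 s (1 read/s) after pintool compound addition, following a 10-cycle baseline. Cells were inducible force-coupled HEK293 TREx D1, plated overnight at 30 C and loaded with no-wash calcium dye.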
D1 PAM = potentiators of human D1 dopamine receptor; P21728; HEK293 TREx D1 cells, calcium flux, dopamine EC20 potentiation; hit rate 0.036% among 360,000; potentiation, % at 10 µM; AID 504651; in the data active = potentiation above about 30%
D3 ag = agonists of human D3 dopamine receptor; D3R DiscoveRx beta-arrestin cells, luminescence, 90 min; hit rate 0.58% among 410,000; max activation, %; P35462; in the data active = max activation above about 30%
Target sequence (P35462 whole entry, looked up): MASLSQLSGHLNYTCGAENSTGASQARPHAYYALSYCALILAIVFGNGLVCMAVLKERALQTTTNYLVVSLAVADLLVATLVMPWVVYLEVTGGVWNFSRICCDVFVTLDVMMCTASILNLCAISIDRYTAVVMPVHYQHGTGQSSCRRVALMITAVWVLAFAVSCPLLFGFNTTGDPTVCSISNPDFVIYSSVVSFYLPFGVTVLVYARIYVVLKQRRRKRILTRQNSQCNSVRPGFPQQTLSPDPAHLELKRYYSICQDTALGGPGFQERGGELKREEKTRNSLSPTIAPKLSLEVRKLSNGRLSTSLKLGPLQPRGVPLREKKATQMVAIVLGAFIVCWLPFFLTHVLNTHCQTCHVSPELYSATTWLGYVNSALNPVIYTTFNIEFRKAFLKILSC
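Agonist mode: compounds and dopamine controls were applied to plated cells for 90 min at 37 degrees C after an overnight attachment at 1500 cells/well. Luminescent read-out followed 30 - 60 minutes at room temperature with DiscoveRx detection reagent.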
D3 antag = blocks the human D3 dopamine receptor; P35462; D3R cells, DiscoveRx beta-arrestin luminescence, antagonist mode; stronger effect = lower value; max response, negative = inhibition, %; hit rate 2.5% among 360,000; AID 652054; in the data active = max response below about -50%; inconclusive = no clear call, values can overlap the other calls
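Cells expressing the human receptor were seeded at 1500 cells/well, incubated overnight at 37 degrees C in 5% CO2, then exposed to library compounds with dopamine controls for 90 minutes at 37 degrees C before luminescent detection.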
D1 antag = antagonists of human D1 dopamine receptor | hit rate 3.2% among 360,000 | activity change, negative = inhibition, % at 10 µM | HEK293 TREx D1 cells, calcium flux, dopamine EC80; stronger effect = lower value | AID 504652; in the data active = activity change below about -30%
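Inducible Hek293 Trex D1 cells (tetracycline, overnight, 30 C). Calcium dye 30–90 min RT. Antagonist mode: EC80 dopamine added after 180 s compound read.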
Of the large screens only hits and unclear results are named; the others gave an inactive call. An excerpt weighted towards active compounds, which were near 6% of everything screened.

COCCCNC(=O)Cn1ccc(N)nc1=O	D3 ag 38
Nc1nc2[nH]cc(CCc3ccc(C(=O)N[C@@H](CCC(=O)O)C(=O)O)cc3)c2c(=O)[nH]1	none (no result: D1 ag, D1 PAM, D3 antag, D1 antag)
Cc1ccccc1OCC(O)Cn1nnc2ccccc21 (stereo not drawn)	D1 antag -55
CC(=O)Nc1ccc2c(COC(=O)[C@H](C)N3C(=O)C4CCCCC4C3=O)cc(=O)oc2c1 (stereo partly drawn)	none
CSc1ccc(C2C(C(=O)c3ccco3)=C(O)C(=O)N2c2nnc(SC)s2)cc1 (stereo not drawn)	D1 ag 31.3
Cc1ccc2[nH]c3c(=O)n(CC(=O)N4CCCC(C)C4)ncc3c2c1 (stereo not drawn)	none (no result: D3 antag)
CCOC(=O)c1cc(S(=O)(=O)Nc2cc(OC)ccc2OC)[nH]n1	none (no result: D3 antag)
O=C(Cn1nc(C(F)(F)F)c2c1CCCC2)Nc1ccc(Br)cc1	none (no result: D3 antag)
O=C(O)Cn1cccc1C(=O)c1ccccc1	D1 ag 32.6
CCOC(=O)c1ccc(NC(=O)CC2C(=O)N(c3ccc(F)cc3)C(=O)N2Cc2cccnc2)cc1 (stereo not drawn)	none (no result: D3 antag)
O=C(/C=C/c1ccccc1)NC(=S)NNC(=O)c1cccnc1	D3 antag inconclusive
CCCCN(CC)CCNC(=O)c1cc2c(=O)oc3ccc(C)cc3c2s1	none (no result: D3 antag)
Cc1ccc(NC(=O)c2ccc(CN3CC(=O)N4CCCCC4C3=O)cc2)cc1 (stereo not drawn)	none (no result: D3 antag)
CCOC(=O)[C@H]1[C@H]2COc3ccc(Br)cc3[C@@H]2N2C(=O)CN(Cc3ccc(OC)cc3)C(=O)[C@@]12C	D1 antag -30.1
Cc1ccc(NC(=O)CSc2cn(CC(=O)N3CCOCC3)c3ccccc23)cc1Cl	none (no result: D3 antag)
Cc1ccc(CN2CCN(C3CCN(C(=O)Nc4ccccc4C(F)(F)F)CC3)C(=O)C2=O)cc1	none (no result: D3 antag)
O=[N+]([O-])c1cc(C(F)(F)F)cc([N+](=O)[O-])c1N1CCN(S(=O)(=O)c2ccccc2)CC1	D1 antag -32
CN1CCc2c(sc(/N=C/c3c[nH]c4ccccc34)c2C#N)C1	D3 antag inconclusive
O=C(N1CCN(Cc2ccc3c(c2)OCO3)CC1)C12CC3CC(CC(C3)C1)C2	D3 antag -64.2
CCN1CCOC(=O)C1CC(=O)Nc1ccc(C(C)=O)cc1 (stereo not drawn)	none (no result: D3 antag)
COc1ccc(C2C=C(c3ccc(F)cc3)Nc3nc(-c4ccc(Cl)cc4)nn32)cc1 (stereo not drawn)	D1 ag 38 (no result: D3 antag)
CN1CCc2nc(SCc3ccc(Cl)cc3)c(C#N)c(-c3cccs3)c2C1	D3 antag -60.2 (no result: D1 ag, D1 PAM, D1 antag)
CO/N=C\CC(=O)Nc1ccc(Cl)c(Cl)c1	D1 antag -30
COc1ccccc1/C=C/CN1CCN(Cc2ccc(C)o2)C(CCO)C1 (stereo not drawn)	D3 antag -77
CCOc1ccccc1NC(=O)NC1CCCc2ccccc21 (stereo not drawn)	D1 antag -33
O=C(CSc1nnnn1Cc1ccccc1)c1ccc(F)cc1	none
Cc1cccc(-c2noc(-c3cccnc3NCc3ccco3)n2)c1	none (no result: D3 antag)
CC(C)(C)c1ccccc1Nc1nc(C#N)nc(NC2CCCC2)n1	none (no result: D3 ag, D3 antag)
COc1ccc(C(CNC(=O)c2cccc(S(=O)(=O)N3CCCC(C)C3)c2)N(C)C)cc1 (stereo not drawn)	D3 antag -65 (no result: D1 PAM)
COc1ccccc1-c1nnc(SCC(=O)NC2CC2)n1C	D1 antag -59.0 (no result: D1 PAM)
CCOC(=O)c1ccc(NC(=O)CSc2nccn2Cc2ccc(OC)cc2)cc1	none (no result: D3 antag)
COc1ccc(N(Cc2cccs2)C(=O)COc2cc(C)c(Cl)c(C)c2)cc1	none (no result: D3 antag)
COc1ccc(S(=O)(=O)NCC(=O)Nc2ccc3c(c2)OCCO3)cc1OC	D3 antag -50
S=C(NCc1ccc(Cl)cc1)Nc1ccncc1	D1 antag -43
O=[N+]([O-])c1ccc(Oc2ccc(S(=O)(=O)Nc3ccccc3)cc2)cc1	D1 ag 55
CCC(C)(C)n1nnnc1C(c1ccc2ncccc2c1)N1CCN(Cc2ccc3c(c2)OCO3)CC1 (stereo not drawn)	none
C=C(C)Cn1c2ccc(NC(=S)NCc3ccccc3F)cc2c(=O)n1C	D3 antag -52 (no result: D1 ag, D1 PAM, D1 antag)
CCOc1ccc2nc(NC(=O)c3nc(SCc4ccccc4F)ncc3Cl)sc2c1	none (no result: D3 antag)
